Among the data in PubChem BioAssay (NCI) are growth inhibition values, retold here.

About 79,000 compounds went through this panel and 15% of them were active in at least one assay; those are over-represented in the sample as a whole. Values without a mark were called inactive. Activity calls are given as the source filed them. Cut-off read from the data, not from the text of the source: active = growth inhibition above about 70%; inactive = the rest.

Assay [1] in a line: NCI Yeast Anticancer Drug Screen. Data for the rad50 strain (AID 155).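 Note: 0% = growth of vehicle-only cultures of the same strain.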 The settings on record: S. cerevisiae rad50 strain growth inhibition, stronger effect = higher value. The essentials: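 Yeast carrying a defined DNA repair defect were exposed to test compounds, and growth was compared with vehicle-treated controls to give percent inhibition.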
The nature of assay [2]: NCI Yeast Anticancer Drug Screen. Data for the mec2-1 strain (AID 157). The note with it: S. cerevisiae mec2-1 strain, stronger effect = higher value. In a few lines: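 Each compound was tested on mec2-1 yeast, a strain altered in DNA damage repair or cell cycle control. Growth inhibition is reported relative to vehicle.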
The nature of assay [3]: NCI Yeast Anticancer Drug Screen. Data for the sgs1 mgt1 strain (AID 161).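 Note: 0% = growth of cultures given vehicle only.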 The settings on record: S. cerevisiae sgs1 mgt1 strain, stronger effect = higher value. In a few lines: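 Read-out: growth inhibition vs vehicle controls. Cells: mutant yeast strain deficient in DNA damage repair.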
The nature of assay [4]: NCI Yeast Anticancer Drug Screen. Data for the cln2 rad14 strain (AID 165).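 Note: 0% = growth equal to vehicle treated cultures.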 The note with it: S. cerevisiae cln2 rad14 strain, stronger effect = higher value. In a few lines: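 Test compounds were added to cln2 rad14 yeast cultures; inhibition of growth was then determined by comparison with vehicle treatment.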
Assay [5] is described as follows: NCI Yeast Anticancer Drug Screen. Data for the bub3 strain (AID 167). The note with it: S. cerevisiae bub3 mutant strain, stronger effect = higher value. In a few lines: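 Compounds were applied to a genetically altered yeast strain carrying a cell-cycle control defect. Growth inhibition was scored against vehicle-treated controls.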
A short description of assay [6]: NCI Yeast Anticancer Drug Screen. Data for the mlh1 rad18 strain (AID 175). The settings on record: S. cerevisiae mlh1 rad18 strain growth inhibition, stronger effect = higher value. In a few lines: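 Inhibition values reflect reduced growth of mutant yeast versus vehicle-treated controls following compound exposure; the mutations affect DNA damage repair.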
[7] abbreviates: at 5.0 µM (retest, dose inferred, filed as 0.5).
Setting [8] is: at 50.0 µM (retest, dose inferred, filed as 5.0).

Consider `Cc1nc2c(Cl)cccc2c2ccccc12`, for which the growth inhibition was 14% in assay [1] (setting [7]); 94% (active) in assay [1] (setting [8]); 94.2% (active) in assay [1] (at 50.0 µM); 4% in assay [2] (setting [7]); 93% (active) in assay [2] (setting [8]); 85.7% (active) in assay [2] (at 50.0 µM). Moreover, the growth inhibition was 5% in assay [3] (setting [7]); 95% (active) in assay [3] (setting [8]); 87.5% (active) in assay [3] (at 50.0 µM); -10% in assay [4] (setting [7]); 95% (active) in assay [4] (setting [8]); 88% (active) in assay [4] (at 50.0 µM). The growth inhibition in assay [5] (setting [7]) was -1%; in assay [5] (setting [8]), 95% (active); in assay [5] (at 50.0 µM), 93.4% (active); in assay [6] (setting [7]), 18%; in assay [6] (setting [8]), 98% (active); in assay [6] (at 50.0 µM), 94.5% (active).

For the compound `Cc1ccc(SCc2ccc(Cl)cc2Cl)nn1`, the growth inhibition in assay [1] (setting [7]) was -1%; in assay [1] (setting [8]), 64%; in assay [1] (at 50.0 µM), 96.8% (active); in assay [2] (setting [7]), -16%; in assay [2] (setting [8]), 85% (active); in assay [2] (at 50.0 µM), 94% (active). The growth inhibition was -4% in assay [3] (setting [7]); 85% (active) in assay [3] (setting [8]); 82.8% (active) in assay [3] (at 50.0 µM); 0% in assay [4] (setting [7]); 20% in assay [4] (setting [8]); 25.9% in assay [4] (at 50.0 µM). In addition, the growth inhibition in assay [5] (setting [7]) is 12%; in assay [5] (setting [8]) it was 61%; in assay [5] (at 50.0 µM), 93.8% (active); in assay [6] (setting [7]), -3%; in assay [6] (setting [8]), 78% (active); in assay [6] (at 50.0 µM), 94% (active).

As for `Cc1ccc2c(c1)C1(SCC(=O)N1c1ccc(Cl)cc1)C(=O)N2` (configuration not stated), the growth inhibition in assay [1] (setting [7]) is 1%; in assay [1] (setting [8]), 57%; in assay [1] (at 50.0 µM), 48.6%; in assay [2] (setting [7]), 6%; in assay [2] (setting [8]), 36%; in assay [2] (at 50.0 µM), 16.4%. In addition, the growth inhibition was 5% in assay [3] (setting [7]); 62% in assay [3] (setting [8]); 77.8% (active) in assay [3] (at 50.0 µM); -1% in assay [4] (setting [7]); 28% in assay [4] (setting [8]); 20.8% in assay [4] (at 50.0 µM). For the same compound, the growth inhibition in assay [5] (setting [7]) is 4%; in assay [5] (setting [8]) it was 74% (active); in assay [5] (at 50.0 µM), 64.9%; in assay [6] (setting [7]), -5%; in assay [6] (setting [8]), 69%; in assay [6] (at 50.0 µM), 67.9%.

In the case of `CC(=O)Oc1c(C)cc([N+](=O)[O-])cc1[N+](=O)[O-]`, the growth inhibition in assay [1] (setting [7]) is -11%; in assay [1] (setting [8]), 99% (active); in assay [1] (at 50.0 µM), 99.7% (active); in assay [2] (setting [7]), 1%; in assay [2] (setting [8]) it was 99% (active); in assay [2] (at 50.0 µM) it was 99.8% (active). Moreover, the growth inhibition in assay [3] (setting [7]) is 11%; in assay [3] (setting [8]), 99% (active); in assay [3] (at 50.0 µM) it was 99.8% (active); in assay [4] (setting [7]), 16%; in assay [4] (setting [8]), 99% (active); in assay [4] (at 50.0 µM) it was 98.9% (active). The growth inhibition in assay [5] (setting [7]) is 9%; in assay [5] (setting [8]), 99% (active); in assay [5] (at 50.0 µM) it was 99% (active); in assay [6] (setting [7]), 16%; in assay [6] (setting [8]) it was 99% (active); in assay [6] (at 50.0 µM), 99.7% (active).

As to `COc1ccccc1/C=N/Nc1nnc(N/N=C/c2ccccc2OC)c2ccccc12`, the growth inhibition in assay [1] (setting [7]) was -1%; in assay [1] (setting [8]) it was 56%; in assay [1] (at 50.0 µM), 74.6% (active); in assay [2] (setting [7]) it was 13%; in assay [2] (setting [8]), 73% (active); in assay [2] (at 50.0 µM) it was 95.8% (active). In addition, the growth inhibition in assay [3] (setting [7]) was 10%; in assay [3] (setting [8]), 89% (active); in assay [3] (at 50.0 µM) it was 58%; in assay [4] (setting [7]) it was -8%; in assay [4] (setting [8]) it was 82% (active); in assay [4] (at 50.0 µM), 97.3% (active). The growth inhibition in assay [5] (setting [7]) is -5%; in assay [5] (setting [8]) it was 94% (active); in assay [5] (at 50.0 µM), 96.2% (active); in assay [6] (setting [7]) it was -5%; in assay [6] (setting [8]), 99% (active); in assay [6] (at 50.0 µM), 93.4% (active).

For `COC(=O)C(=O)C(/C=N/C(=S)NCCc1ccc(OC)c(OC)c1)=C(/O)c1ccc([N+](=O)[O-])cc1`, the growth inhibition in assay [1] (setting [7]) was 3%; in assay [1] (setting [8]) it was 15%; in assay [1] (at 50.0 µM), 0.3%; in assay [2] (setting [7]), -5%; in assay [2] (setting [8]), -3%; in assay [2] (at 50.0 µM), -7.95%. Also, the growth inhibition was 13% in assay [3] (setting [7]); 1% in assay [3] (setting [8]); 19.4% in assay [3] (at 50.0 µM); 20% in assay [4] (setting [7]); -11% in assay [4] (setting [8]); 30.9% in assay [4] (at 50.0 µM). The growth inhibition in assay [5] (setting [7]) is 6%; in assay [5] (setting [8]), -13%; in assay [5] (at 50.0 µM), 15.4%; in assay [6] (setting [7]), -3%; in assay [6] (setting [8]), 8%; in assay [6] (at 50.0 µM) it was -9.7%.

In the case of `OC(C1CCCCN1)C1CC(c2ccccc2)Nc2c(Cl)cc(Cl)cc21` (configuration not stated), the growth inhibition is 9% in assay [1] (setting [7]); 99% (active) in assay [1] (setting [8]); 99.4% (active) in assay [1] (at 50.0 µM); -2% in assay [2] (setting [7]); 99% (active) in assay [2] (setting [8]); 99.5% (active) in assay [2] (at 50.0 µM). In addition, the growth inhibition in assay [3] (setting [7]) was -1%; in assay [3] (setting [8]), 99% (active); in assay [3] (at 50.0 µM) it was 99.4% (active); in assay [4] (setting [7]), -4%; in assay [4] (setting [8]), 99% (active); in assay [4] (at 50.0 µM), 99% (active). For the same compound, the growth inhibition in assay [5] (setting [7]) was 1%; in assay [5] (setting [8]), 99% (active); in assay [5] (at 50.0 µM), 49.5%; in assay [6] (setting [7]), 6%; in assay [6] (setting [8]), 99% (active); in assay [6] (at 50.0 µM), 99.4% (active).

As to `Brc1ccc(C2c3ccccc3-c3ccccc32)cc1`, the growth inhibition is 21% in assay [1] (setting [7]); 97% (active) in assay [1] (setting [8]); 94.5% (active) in assay [1] (at 50.0 µM); 16% in assay [2] (setting [7]); 97% (active) in assay [2] (setting [8]); 94.7% (active) in assay [2] (at 50.0 µM). Also, the growth inhibition is 15% in assay [3] (setting [7]); 95% (active) in assay [3] (setting [8]); 96.6% (active) in assay [3] (at 50.0 µM); 0% in assay [4] (setting [7]); 97% (active) in assay [4] (setting [8]); 94% (active) in assay [4] (at 50.0 µM). The growth inhibition in assay [5] (setting [7]) was 2%; in assay [5] (setting [8]), 98% (active); in assay [5] (at 50.0 µM), 95.8% (active); in assay [6] (setting [7]) it was -4%; in assay [6] (setting [8]), 97% (active); in assay [6] (at 50.0 µM) it was 94.8% (active).

Consider `C=CCNC(=S)N/N=C/c1nccc(-c2ccccc2)c1C`, for which the growth inhibition is 37% in assay [1] (setting [7]); 96% (active) in assay [1] (setting [8]); 73.3% (active) in assay [1] (at 50.0 µM); 29% in assay [2] (setting [7]); 97% (active) in assay [2] (setting [8]); 81.6% (active) in assay [2] (at 50.0 µM). Also, the growth inhibition is 46% in assay [3] (setting [7]); 96% (active) in assay [3] (setting [8]); 82% (active) in assay [3] (at 50.0 µM); 38% in assay [4] (setting [7]); 94% (active) in assay [4] (setting [8]); 84.7% (active) in assay [4] (at 50.0 µM). For the same compound, the growth inhibition in assay [5] (setting [7]) is 54%; in assay [5] (setting [8]), 95% (active); in assay [5] (at 50.0 µM), 84.5% (active); in assay [6] (setting [7]), 24%; in assay [6] (setting [8]), 93% (active); in assay [6] (at 50.0 µM), 78.5% (active).
